IL-1B inflam inh – inflammasome signaling inhibition, IL-1 beta readout; THP-1 LPS/ATP IL-1B secretion, AlphaLISA, 16 h; active compounds read low; activity change, % at 57.5 µM; actives 4.7% (n = 360,000); in the data active = activity change below about -50%; inconclusive = mostly about -30% to -49%
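Secreted IL-1B measured by AlphaLISA bead assay after 16 h compound exposure of THP-1 cells; compounds (final up to 57.5 uM) added 1 h before LPS (250 ng/mL) and ATP (1.25 mM) stimulation; lower signal means less secretion.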
HT1080NT lethal – kills 2HG-producing HT-1080-NT fibrosarcoma cells; HT-1080-NT fibrosarcoma viability, CellTiter-Glo ATP luminescence, 48 h; Potency, µM (titrated, usually from 46.1 µM), without a hit: top-dose activity, negative = less viability, most hits filed as cytotoxic; actives 1.6% (n = 360,000);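 note: NT is the 2HG producing partner of a matched IDH1 knockdown line; potency is the fitted concentration of half-maximal effect; 0% = DMSO-treated cells and -100% = media-only wells without cells; nearly all actives have a fitted effect of over 55% in size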
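Read-out is CellTiter-Glo luminescence after 10 minutes at room temperature, following 48 hours' compound treatment of HT-1080-NT cells (750 cells/well, RPMI, 5% FBS, 37 degrees C).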
TDP1 cell noCPT – qHTS for Inhibitors of human tyrosyl-DNA phosphodiesterase 1 (TDP1): qHTS in cells in absence of CPT; DT40 Tdp1-/- hTDP1 cells, no CPT, ATP luminescence, 48 h; Potency, µM (doses to about 46.2 µM), without a hit: at the highest dose activity change, negative = growth inhibition, usual class: inhibitors; actives 15% (n = 420,000); AID 686978, 2013; note: potency is the fitted concentration of half-maximal effect; nearly all actives have a fitted effect of over 55% in size
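Growth kinetics read by CellTiter-Glo luminescence after ≥48 hr at 37 °C. Cells: DT40 Tdp1-/- stably carrying human TDP1, 400 per well, compound exposure in the absence of CPT (DMSO vehicle).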
TDP1 cell CPT – DT40-hTDP1 cell growth loss with CPT. actives 12% (n = 420,000). chicken DT40 Tdp1-/-;hTDP1 cells + 20 nM CPT, ATP luminescence, 48 h. Potency, µM (top dose mostly 46.2 µM), for the others: top-dose activity change, negative = growth inhibition, most hits filed as inhibitors. AID 686979; note: potency is the fitted concentration of half-maximal effect; nearly all actives have a fitted effect of over 55% in size
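Chicken DT40 Tdp1-/- cells complemented with human TDP1, 400 cells/well, exposed to compounds plus 20 nM camptothecin for at least 48 h at 37 C; viability read as ATP content by CellTiter-Glo luminescence.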
HT1080 IDH1KD tx – kills HT-1080 cells with IDH1 knockdown. HT-1080 IDH1 knockdown viability, ATP luminescence, 48 h. Potency, µM (doses to about 46.1 µM), for the others: at the highest dose activity, negative = toxicity, usual class: cytotoxic. actives 2% (n = 360,000). AID 686971;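 note: potency is the fitted concentration of half-maximal effect; 0% = DMSO wells and -100% = cell-free medium wells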
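Cytotoxicity counter-line: IDH1KD HT-1080, 48 h, CellTiter-Glo. Curves classed by r2, magnitude and activity.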
Numbers without * were called inactive; [ ] = remark or other dose. The list is not random: actives were taken first. Their share in the collection is about 19%. Unless noted, calls come from the whole dose curve; as a rule, active = well fitted curve in the direction sought with a large enough effect; inconclusive = small, poorly fitted or top-dose-only effect, or another doubt; inactive = no such curve, though single readings can be large; an effect the other way counts as inactive or inconclusive. Unless noted, % is set by controls: 0 for no effect and ±100 for the full control effect.

For C#CCN(C[C@H]1[C@H](OC(=O)NCc2ccco2)[C@H](OC(=O)NCc2ccco2)C[C@H]2C(=O)N(c3ccccc3)C(=O)[C@@H]12)S(=O)(=O)c1ccc(C)cc1 the results were IL-1B inflam inh -8.4, HT1080NT lethal -0.3%, TDP1 cell noCPT inconclusive, TDP1 cell CPT 2.4% and HT1080 IDH1KD tx 15.9%.
Cc1cc(S(=O)(=O)n2ccnc2C(C)C)cc([N+](=O)[O-])c1C was read as TDP1 cell noCPT -2.8% and TDP1 cell CPT 1.7%.
Screening COc1cccc(-c2nc(NC3CC3)c3ccccc3n2)c1 returned TDP1 cell noCPT 20.6µM* and TDP1 cell CPT 16.4µM*.
O=C1NCCN1CCNS(=O)(=O)c1cc(C(F)(F)F)cc(C(F)(F)F)c1 was read as IL-1B inflam inh 25.3, HT1080NT lethal -0.7%, TDP1 cell noCPT 11.0%, TDP1 cell CPT -2.4% and HT1080 IDH1KD tx -1.5%.
Screening c1ccc2c(c1)CN1C(=N2)COc2ccccc2C1c1nc2ccccc2[nH]1 (configuration not stated) returned IL-1B inflam inh -2.6, HT1080NT lethal -6.2%, TDP1 cell noCPT -16.5%, TDP1 cell CPT inconclusive and HT1080 IDH1KD tx 6.0%.
Oc1ccc(NCc2cccs2)cc1 was read as IL-1B inflam inh 8.7, HT1080NT lethal inconclusive, TDP1 cell noCPT 13µM*, TDP1 cell CPT inconclusive and HT1080 IDH1KD tx inconclusive.
`COc1ccc(CN2C(=O)N(c3ccccc3)C(=O)C2c2ccccc2)cc1COc1ccc(NC(C)=O)cc1` (configuration not stated) gave HT1080NT lethal 0.2%, TDP1 cell noCPT 8.91µM*, TDP1 cell CPT 10µM* and HT1080 IDH1KD tx 7.4%.
`CO/N=C/c1ccc(Oc2ccc([N+](=O)[O-])cc2[N+](=O)[O-])c(OC)c1` gave IL-1B inflam inh -14.7, HT1080NT lethal inconclusive, TDP1 cell noCPT 16.4µM*, TDP1 cell CPT inconclusive and HT1080 IDH1KD tx inconclusive.
For O=C(CC1C(=O)OCCN1Cc1ccccc1)Nc1ccc(F)cc1 (configuration not stated) the results were TDP1 cell noCPT -2.2% and TDP1 cell CPT inconclusive.
`Cc1ccc(S(=O)(=O)CC(=O)Nc2sc3c(c2C(N)=O)CCCC3)cc1` gave TDP1 cell noCPT 20.6µM* and TDP1 cell CPT 14.6µM*.
For CC(C)Cc1cc(CN2CCC(CO)(Cc3cccc(C(F)(F)F)c3)CC2)[nH]n1 the results were IL-1B inflam inh -81.8*, HT1080NT lethal inconclusive, TDP1 cell noCPT inconclusive, TDP1 cell CPT inconclusive and HT1080 IDH1KD tx inconclusive.
Cc1ccsc1C(=O)C1CCCN(Cc2cc(F)ccc2-n2cccn2)C1 (configuration not stated) was read as IL-1B inflam inh -18.8, HT1080NT lethal -29.6%, TDP1 cell noCPT 11.6µM*, TDP1 cell CPT 9.2µM* and HT1080 IDH1KD tx -16.7%.
`CCCN(CC(=O)Nc1ccccc1Br)CC(=O)Nc1ccc(F)c(F)c1F` gave IL-1B inflam inh inconclusive, HT1080NT lethal -14.9%, TDP1 cell noCPT inconclusive, TDP1 cell CPT inconclusive and HT1080 IDH1KD tx -8.0%.
For COc1ccc(COc2cc(-c3cccc(OC)c3)nc3ccc(N)cc23)cc1 the results were IL-1B inflam inh 14.4, HT1080NT lethal 0.82µM*, TDP1 cell noCPT 1.46µM*, TDP1 cell CPT 1.46µM* and HT1080 IDH1KD tx 2.06µM*.
`COc1ccc(CNC(=O)CCCCCn2c(=O)[nH]c3ccccc3c2=O)cc1` gave TDP1 cell noCPT -3.2% and TDP1 cell CPT -18.2%.
`COc1ccc(-c2csc3ncn(-c4ccccc4OC)c(=O)c23)cc1OC` gave IL-1B inflam inh -12.6, HT1080NT lethal -25.9%, TDP1 cell noCPT 23.1µM*, TDP1 cell CPT inconclusive and HT1080 IDH1KD tx inconclusive.
For Cc1cccc(NC(=O)CSc2nc(-c3ccccc3)cn2-c2ccccc2)c1C the results were TDP1 cell noCPT 23.1µM* and TDP1 cell CPT inconclusive.
O=C(CSCc1ccc(F)cc1)N1CCN(c2ccccc2)CC1 was read as IL-1B inflam inh -15.6, HT1080NT lethal 4.0%, TDP1 cell noCPT inconclusive, TDP1 cell CPT inconclusive and HT1080 IDH1KD tx -9.2%.
CCCOc1ccccc1C1CC(=O)NC(C)=C1C(=O)OCC(C)C (configuration not stated) was read as IL-1B inflam inh -11.4, HT1080NT lethal -12.6%, TDP1 cell noCPT 16.4µM*, TDP1 cell CPT 20.6µM* and HT1080 IDH1KD tx inconclusive.
Screening CCCCOC(=O)n1c(SCC(=O)N(CC)CC)nc2ccccc21 returned IL-1B inflam inh -19.9, HT1080NT lethal -4.1%, TDP1 cell noCPT inconclusive, TDP1 cell CPT 20.6µM* and HT1080 IDH1KD tx 4.0%.
Screening CCOC(=O)C1CCN(c2nc3cc(OC)ccc3cc2C#N)CC1 returned IL-1B inflam inh 8.8, HT1080NT lethal 6.9%, TDP1 cell noCPT -13.9%, TDP1 cell CPT -17.1% and HT1080 IDH1KD tx 1.8%.
`CCCCNc1c(-c2cccc(-c3cc(C(C)=O)cs3)c2)nc2ccc(C)cn12` gave IL-1B inflam inh -103.0*, HT1080NT lethal 20.6µM*, TDP1 cell noCPT 13µM*, TDP1 cell CPT 16.4µM* and HT1080 IDH1KD tx inconclusive.
For COc1ccc(Cc2nnn(CC(=O)O)n2)cc1 the results were IL-1B inflam inh 0.0, HT1080NT lethal 19.0%, TDP1 cell noCPT -0.5%, TDP1 cell CPT -2.0% and HT1080 IDH1KD tx 9.8%.
`CC(C)(C)CNC(=O)C1(C)CCN1C(=O)c1ccccc1CCc1ccccc1` (configuration not stated) gave IL-1B inflam inh -17.7, HT1080NT lethal -0.8%, TDP1 cell noCPT 16.4µM*, TDP1 cell CPT 20.6µM* and HT1080 IDH1KD tx -19.9%.
Screening COC(=O)Cn1cc(/C=C/c2cc[n+](C)cc2)c2ccccc21 returned IL-1B inflam inh 14.6, HT1080NT lethal 1.7%, TDP1 cell noCPT inconclusive, TDP1 cell CPT inconclusive and HT1080 IDH1KD tx 6.2%.
For CCOc1ccc(NC(=O)CCC(=O)NNC(=O)Nc2cccc(Cl)c2)cc1 the results were IL-1B inflam inh 13.7, HT1080NT lethal -3.6%, TDP1 cell noCPT 4.8%, TDP1 cell CPT -16.4% and HT1080 IDH1KD tx 1.2%.

Compound activity (PubChem BioAssay)
